Reference: PubChem BioAssay AID588850 (Sanford-Burnham Center for Chemical Genomics, 2011)
Several values for one entry are separate records, joined by “and”; a condition that tells them apart may be missing. Equal values may be shown once. In all, about 360,000 compounds went through this assay and about 3,100 (0.86%) were called active.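 Rule for the calls: active = at least 50% inhibition at 5 µM, scaled per plate between neutral and stimulator controls; inactive = the rest.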 The entries come from a sample that favours actives as a whole.

assay: inhibitors of PAF-induced NF-kB signaling, primary screen, cell-based, GFP fluorescence, uHTS (AID 588850); conditions: KKLEB NF-kB-GFP reporter, GFP fluorescence overnight, at 5 µM, active compounds read high;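 note: PAF is a Pseudomonas aeruginosa culture filtrate used as stimulus; plate controls were PAF-stimulated DMSO wells for no effect and unstimulated DMSO wells for full effect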

Row | SMILES | inhibition
1 | Cc1c(-c2ccccc2)n[nH]c1C(=O)N=Nc1c(O)[nH]c2ccccc12 | -0.9% (inactive)
2 | Cc1ccc(-n2ncc3c2CC(C)(C)CC3NC(=O)Cc2c(C)noc2C)cc1 (stereo not drawn) | 28.3% (inactive)
3 | Cc1cc(Br)ccc1NC(=O)CN(C)C(=O)CN1C(=O)NC2(CCCC2)C1=O | -8.9% (inactive)
4 | O=C(Nc1nc(-c2ccncc2)cs1)C1COc2ccccc2O1 (stereo not drawn) | 53.8% (active)
5 | CCn1ncc(Br)c1C(=O)Nc1cc(C)ccc1F | 4.3% (inactive)
6 | NS(=O)(=O)c1cc2c(cc1Cl)NC(C(Cl)Cl)NS2(=O)=O (stereo not drawn) | 22% (inactive)
7 | Cc1cc(NCc2cccnc2)no1 | -9.7% (inactive)
8 | COc1ccc(N(C)C(=O)CCS(=O)(=O)c2cccc3nsnc23)cc1 | -4% (inactive)
9 | CC(=O)O[C@]1(C(C)=O)CC[C@H]2[C@@H]3C=C(C)C4=CC(=O)CC[C@]4(C)[C@H]3CC[C@@]21C | 39.9% (inactive)
10 | COc1ccc(CNc2nccs2)cc1 | -5.6% (inactive)
11 | Cc1nc(C(F)(F)F)ccc1C(=O)N1CCC1(C)C(=O)NS(=O)(=O)c1ccc(F)cc1F (stereo not drawn) | 0.2% (inactive)
12 | CC1(C)O[C@@H]2[C@H](O1)[C@@H](CO)O[C@H]2n1c(N2CCCCC2)nc2c(N)ncnc21 | 7.1% (inactive)
13 | CCn1c(SCC(=O)NC2CC2)nnc1-c1ccccc1OC | -0.4% (inactive)
14 | CCOC(=O)C1(CCOC)CCN(Cc2cc3ccccc3s2)CC1 | 11.7% (inactive)
15 | CC(C)OC(=O)c1ccc(NCc2cc(O)ccc2O)cc1Cl | 86.3% (active)
16 | CC1C(=O)Nc2ccccc2N1C(=O)c1c(F)cccc1F (stereo not drawn) | -2.1% (inactive)
17 | COc1ccc(NC(=O)c2cc(-c3cc(OC)c(OC)c(OC)c3)nc3ccccc23)c(OC)c1 | 60.9% (active)
18 | CC1(C)Cc2c(sc3nc(SCC(=O)NCc4ccccc4)n(-c4ccccc4)c(=O)c23)CS1 | 4.3% (inactive)
19 | C1=C(N2CCOCC2)/C(=C/c2nc3ccccc3[nH]2)CC1 | 0.9% (inactive)
20 | NS(=O)(=O)c1ccc(N=Cc2ccc(Br)s2)cc1 | 2.4% (inactive)
21 | O=C(CCS(=O)(=O)Cc1ccccc1F)NCCCN1CCCCC1 | 5% (inactive)
22 | Cc1cccc(C)c1NC(=S)N(Cc1cccnc1)Cc1ccccc1Cl | -1.1% (inactive)
23 | COc1ccccc1C(=O)Nc1ccc(Nc2ccccc2)cc1 | 6.4% (inactive)
24 | CC[N+]1(CC)CC2=Cc3ccccc3CC2C1 (stereo not drawn) | -4% (inactive)

Row | SMILES | inhibition
25 | CCOC(=O)c1c(C)oc2cc(Sc3ccccc3)c(O)c(O)c12 | 6.5% (inactive)
26 | C=CCN(c1ccc(C(N)=O)cc1)S(C)(=O)=O | -12% (inactive)
27 | CCN(CC)S(=O)(=O)c1ccc2c3c(cccc13)C(=O)S2 | 54.1% (active)
28 | Cc1ccc(S(=O)(=O)N2C3C=CC(C3)C2C(=O)O)cc1 (stereo not drawn) | 1.4% (inactive)
29 | Clc1ccc2nc(CSc3ccccc3)cn2c1 | -13.5% (inactive)
30 | CCCN1C(=O)C(Cc2nc3ccccc3c(=O)n2-c2ccccc2)c2cc(C)ccc21 (stereo not drawn) | -39% (inactive)
31 | Cc1cccc(NC(=O)CCN2CC(C)CC(C)C2)c1 (stereo not drawn) | 1.5% (inactive)
32 | O=C(Nc1cccc2ccccc12)c1[nH]c(-c2ccccc2)c2c1C(=O)N(C1CC1)C2=O | 63.7% (active)
33 | CCCCc1nc(NCCN)c(C#N)c2c1CSC(C)(C)C2 | 2.5% (inactive)
34 | O=C(/C=C/Sc1ncn[nH]1)c1ccc(Cl)cc1 | 42.7% (inactive)
35 | CCOc1ccc(C(=O)NC(=S)Nc2ccc(NC(=O)C(C)C)cc2)cc1[N+](=O)[O-] | 0.2% (inactive)
36 | COc1ccc(-c2cc(C(F)(F)F)nc(S(C)(=O)=O)n2)cc1OC | 90.7% (active)
37 | COc1cccc2sc(N(CCCN(C)C)C(=O)CCS(=O)(=O)c3ccccc3)nc12 | 88.4% (active)
38 | COc1ccc2c(c1OC)C(=O)OC2Nc1nc(-c2ccccc2)cs1 (stereo not drawn) | 88.8% (active)
39 | COc1ccc(/C(N)=N/OC(=O)Cc2ccccc2)cc1 | -28% (inactive)
40 | Cc1ccc(C)c(Cn2nnc3c(=O)[nH]c(C(=O)Nc4ccc(F)cc4)nc32)c1 | 22.5% (inactive)
41 | COC(c1ccccc1)(c1ccccc1)C(Oc1nc(C)cc(C)n1)C(=O)O (stereo not drawn) | 3.3% (inactive)
42 | O=C(N/N=C/c1ccccn1)c1cccc(NC(=O)c2ccc(Cl)cc2)c1 | 8.6% (inactive)
43 | COc1ccc(N2CCN(C(=O)COc3ccc4c(C)cc(=O)oc4c3)CC2)cc1 | -21.4% (inactive)
44 | Cc1cc(C)c(S(=O)(=O)c2cc(F)ccc2C)c(=O)[nH]1 | -12.1% (inactive)
45 | OC[C@@H]1CN(Cc2ccc(Cl)cc2)C[C@H](n2cnc3c(NCc4ccncc4)ncnc32)O1 | -7.1% (inactive)
46 | CSc1ccccc1C(=O)Nc1cccc(C(C)=O)c1 | -14.6% (inactive)
47 | CCOC(=O)CSc1nnc(NC(=O)c2cccc(S(=O)(=O)N3CCCCC3)c2)s1 | 5.1% (inactive)
48 | Cc1cccc(C)c1Cn1c(C)c(C(=O)NCc2cccc(Cl)c2)sc1=O | 10.9% (inactive)

Row | SMILES | inhibition
49 | CCCNC(=O)c1c(Cl)cnn1-c1ccc(C)cc1 | 9.5% (inactive)
50 | O=C(c1c(F)cccc1F)N1CCN(c2ncc(Br)cn2)CC1 | -1.3% (inactive)
51 | COCCNC(=O)c1ccc2c(c1)ncn2-c1ccc(C)c(Cl)c1 | -3.6% (inactive)
52 | COc1ccc(C2=NO[C@@H]3C(=O)N(Cc4ccccc4)C(=O)[C@H]23)cc1OC | 11% (inactive)
53 | CC(=O)c1cccc(-c2cnc3c(NC=O)cc(-c4ccc(N5CCN(C)CC5)cc4)cn23)c1 | 22.9% (inactive)
54 | CC(C[N+](C)(C)C)OC(N)=O (stereo not drawn) | 3.2% (inactive)
55 | Cc1cc(C)n(CC(C)NCc2c(C(=O)N3CCOCC3)nc3c(C)cccn23)n1 (stereo not drawn) | -0.6% (inactive)
56 | COc1ccc(C2=Nn3c(nnc3-c3ccccc3OC)SC2)cc1OC1CCCC1 | 68.4% (active)
57 | COc1ccc(CC(=O)N[C@@H]2c3cc(OC)c(OC)cc3C[C@H]2OCc2ccccc2)cc1 | -5.1% (inactive)
58 | CC1(C(=O)NS(=O)(=O)c2ccccc2)CCN1C(=O)C/C=C/c1ccccc1 (stereo not drawn) | 0.3% (inactive)
59 | Nc1ccc(S(=O)(=O)Nc2nccc(/C=C/c3ccc(Br)s3)n2)cc1 | 14.6% (inactive)
60 | O=C(CCS(=O)(=O)c1ccccc1)Nc1nc2c(s1)CCCC2 | -2.5% (inactive)
61 | CC(CN1CCCCC1)OC(=O)c1ccccc1Cl (stereo not drawn) | -7.9% (inactive)
62 | NC(=O)COc1ccccc1C(=O)NC12CC3CC(CC(C3)C1)C2 | 3.5% (inactive)
63 | Cc1ccc(NC(=O)CSc2nnc(CNC(=O)c3ccccc3F)o2)cc1 | -6.4% (inactive)
64 | CCCn1nc(C(=O)NNC(=O)CSCC(=O)Nc2cc(C)on2)c2ccccc2c1=O | 16.2% (inactive)
65 | CCOC(=O)CN1C(=O)C(O)(CC(=O)c2ccccn2)c2ccccc21 (stereo not drawn) | 13% (inactive)
66 | C/C(=N\NS(=O)(=O)c1ccc(Cl)cc1)c1ccc(NC(=O)c2ccco2)cc1 | -14% (inactive)
67 | CCOC(=O)CSc1nnc(CNC(=O)Cc2ccccc2)n1-c1ccccc1OC | 1.5% (inactive)
68 | COc1cc(OC)c(C(=O)NNC(=O)c2ccccc2-n2cccc2)cc1OC | -9.9% (inactive)
69 | CC(=O)NS(=O)(=O)c1ccccc1 | 10.6% (inactive)
70 | O=C(/C=C/c1ccc(Cl)c([N+](=O)[O-])c1)c1ccc(O)cc1 | 66.4% (active)
71 | CCOC(=O)c1c(-c2ccccc2)oc2cc(Br)c(O)c(C=O)c12 | 68.5% (active)
72 | S=c1[nH]c2ccccc2c2ccccc12 | -8.9% (inactive)

Row | SMILES | inhibition
73 | Cc1ccc(Cn2c(C)c(C(=O)NCc3ccccc3C(F)(F)F)sc2=O)cc1 | -26.2% (inactive)
74 | CC1=C(C)CC(C(=O)NNC(=O)c2ccccc2O)C(C(=O)O)C1 (stereo not drawn) | -2.9% (inactive)
75 | NC(=O)C[n+]1cccc(C(N)=O)c1 | 0.4% (inactive)
76 | Cc1ccc([C@H]2C[C@H](O)[C@@H](n3cc(COC(=O)c4ccccc4)nn3)CN2CC2CCCCC2)cc1 | 58.5% (active)
77 | OCCCNc1nccc(-c2cc(Nc3cccc(Cl)c3)ncn2)n1 | 84.5% (active)
78 | CC1(C(=O)O)CCN1C(=O)/C=C/c1ccccc1 (stereo not drawn) | 11.9% (inactive)
79 | CC1(C)O[C@@H]2CC3C4C[C@H](F)C5=CC(=O)C=CC5(C)C4C(O)CC3(C)[C@]2(C(=O)CO)O1 (stereo partly drawn) | 71.8% (active)
80 | O=C(Nc1ccc2oc(-c3ccc4ccccc4c3)nc2c1)c1cccs1 | 51.3% (active)
81 | Cc1ccc(-c2nn(-c3ccccc3)cc2/C=C2\SC(=S)N(CCCCCC(=O)O)C2=O)o1 | 53.8% (active)
82 | Cc1ccc(CCC(=O)Nc2ncc(Cc3cc(Cl)ccc3Cl)s2)o1 | 64% (active)
83 | CC(C)c1ccc2c(c1)c(SC(C)(C)C)c(CC(C)(C)C(=O)O)n2Cc1ccc(Cl)cc1 | 63.4% (active)
84 | COc1ccccc1/C=C/CN1CCC(CO)(Cc2ccccc2)CC1 | 20.7% (inactive)
85 | C[C@]12C=CC(=O)C=C1CC[C@@H]1[C@@H]2C(=O)C[C@@]2(C)[C@H]1CC[C@]2(O)C(=O)CO | 21.5% (inactive) and 6.7% (inactive)
86 | Cc1noc(C)c1S(=O)(=O)Nc1cc(C(F)(F)F)ccc1N1CCOCC1 | 2.4% (inactive)
87 | Cn1c(=O)c2c(ncn2CC(=O)N/N=C/c2cn[nH]c2-c2ccc(F)cc2)n(C)c1=O | -32.9% (inactive)
88 | CC1CN(c2cc(=O)n(-c3cccc(Br)c3)c(=O)[nH]2)CC(C)O1 (stereo not drawn) | -24.9% (inactive)
89 | Cc1ccc(COc2ccc(/C=N/NC(=O)CN3CCCCC3)cc2)cc1 | -24.1% (inactive)
90 | CC1CCc2c(c3ccccc3[nH]c2=O)O1 (stereo not drawn) | 0.4% (inactive)
91 | O=C(Nc1ccc(-n2cccn2)cc1)C1CCN(Cc2ccsc2)CC1 | 9.7% (inactive)
92 | Cc1ccc(SCC(=O)c2cc(C)c(OC(=S)N(C)C)c(C)c2)cc1 | 0% (inactive)
93 | COCc1c(C(=O)OCc2c(C)noc2C)oc2ccccc12 | -11.5% (inactive)
